From PubChem
AMA1 RON2 block – disrupts binding of P. falciparum AMA1 to RON2; AlphaScreen AMA1-biotinylated RON2 peptide binding; Potency, µM (series often up to 58.2 µM), without a hit: top-dose activity change, negative = inhibition, actives largely listed as inhibitors; AID 720542; 0.2% of 360,000 active;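 also: 0% = vehicle wells and -100% = peptide control; nearly all actives have a fitted effect of over 45% in size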
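AMA1 (3D7) with his tag at 25 nM final met compounds first, then biotinylated RON2 peptide at 25 nM; detection used donor plus acceptor beads, 10 µg/mL apiece, read by AlphaScreen after 30 min at room temperature.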
Pf growth 48h – inhibits P. falciparum growth in the first generation, 48 h; 5.9% of 310,000 active; P. falciparum luciferase growth in erythrocytes, 48 h; Potency, µM (top dose mostly 28.7 µM), for inactives: at the top dose activity change, negative = inhibition, most hits filed as inhibitors; also: % is scaled to controls: 0 for no effect and ±100 for the full control effect
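Growth was read as firefly luciferase luminescence after a 48 h, 37 C, 5% CO2 exposure of compounds to reporter-bearing P. falciparum cultures (0.1% parasitemia, 2% hematocrit final) in Albumax-supplemented RPMI 1640.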
SARS PLpro yeast – blocks SARS-CoV papain-like protease in a yeast assay | S. cerevisiae expressing SARS-CoV PLpro, growth rescue | Potency, µM (top dose mostly 32.9 µM), without a hit: at the top dose activity, positive = growth rescue, most hits filed as activators | 0.19% of 330,000 active | AID 485353; calls by dose curve; also: 0% is about no effect; nearly all actives have a fitted effect of over 55% in size
Pf growth 96h – inhibits malaria parasite growth, 96 h; AID 504834; 6.9% of 320,000 active; P. falciparum luciferase reporter growth, 96 h; Potency, µM (doses to about 28.7 µM), without a hit: at the top dose activity change, negative = inhibition, usual class: inhibitors; also: % is scaled to controls: 0 for no effect and ±100 for the full control effect
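96 h incubation, 37 C, 5% CO2, of luciferase-reporter P. falciparum-infected RBCs (2% hematocrit, 0.05% parasitemia final) with test compounds; endpoint luminescence.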
An asterisk follows results filed as active; ? = inconclusive; . = no result given; ! = not confirmed by another sample; [ ] = dose if it differs, or a comment. In the library only some 9.4% were active in any assay of this set; here they are far more common. Unless noted, calls follow the shape of the dose curve; as a rule, active = well fitted curve in the direction sought with a large enough effect; inconclusive = small, poorly fitted or top-dose-only effect, or another doubt; inactive = no such curve, though single readings can be large; an effect the other way counts as inactive or inconclusive. Potency is read from the fitted curve at half-maximal effect.

SMILES	AMA1 RON2 block	Pf growth 48h	SARS PLpro yeast	Pf growth 96h
CC(=NNC(=O)c1ccccc1N)c1ccccc1O	111%	.	.	.
CCN(CC)C(=O)CC(c1ccc(OC)cc1)c1c(O)cc(OC)cc1OC (centres undefined)	-1%	?	-1%	-15%
COc1cc(CN2CCCC(C(=O)c3ccccc3SC)C2)cc(OC)c1 (centres undefined)	-17%	0%	1%	12µM*
COc1cc(C(=O)Nc2ccccc2C(=O)NCc2cccnc2)cc(OC)c1OC	4%	-16%	1%	21%
CC(C)C(NC(=O)c1ccccc1)C(=O)OCc1cc([N+](=O)[O-])cc2c1OCOC2 (centres undefined)	8%	-8%	-4%	-18%
Cn1nnnc1Sc1ncnc2scc(-c3ccccc3)c12	3%	12µM*	1%	-3%
CC(=O)c1c(C)[nH]c(C(=O)NCCc2ccc(Cl)cc2)c1C	-13%	0%	2%	2%
CS(=O)(=O)N1CCN(Cc2cc(=O)n3ccsc3n2)CC1	0%	-6%	4%	-5%
COc1ccc(CNC(=O)CCSc2nc(-c3ccc4c(c3)OCO4)cc(C(F)(F)F)n2)cc1	-10%	?	29%	?
CC(=O)N(C)C(c1ccc(N(C)C)cc1)c1nnnn1-c1c(C)cccc1C (centres undefined)	?	5.2µM*	29%	5.2µM*
COc1ccc(C2C(C(C)=O)=C(O)C(=O)N2CCCn2ccnc2)cc1 (centres undefined)	-7%	51%	-5%	110%
Cc1cccc(C)c1NC(=O)CN(C)CC(=O)Nc1ccc(C#N)c(Cl)c1	71%	-4%	6%	49%
Cc1ccc(C(=O)Cn2c3[n+](c4ccccc42)CC(O)CS3)cc1 (centres undefined)	-4%	?	0%	10%
COc1ccc(C(=O)c2c(C)c3ccccc3n2CC(O)CNC(C)C)cc1 (centres undefined)	0%	12µM*	0%	?
CC(=O)c1ccc(C(=O)NC2CCCN(Cc3ccccc3F)C2)cc1 (centres undefined)	17%	-11%	0%	5.9µM*
O=C(Nc1ccc2ccccc2c1)c1cn(-c2ccccc2)nc1-c1cccs1	9%	?	-2%	13µM*
CC(C)(C)C(=O)Nc1ccccc1C(=O)Nc1cc(Cl)ccc1Cl	23%	12µM*	-1%	4.1µM*
CN(C)c1ccc(/C=C(\NC(=O)c2ccccc2)C(=O)NCCCN2CCOCC2)cc1	-16%	13%	1%	15%
Cc1ccc(-c2nc3sc4c(c3c(=O)n2N)CC(C)(C)OC4)cc1	-19%	9%	7%	.
COc1ccccc1N(Cc1ccccc1)S(=O)(=O)c1cccc(C(=O)NC2CC(C)(C)NC(C)(C)C2)c1	-2%	5.9µM*	2%	4.7µM*
CC(C)n1ncc2c(C(=O)N3CCN(S(=O)(=O)c4cccc(F)c4)CC3)cc(C3CC3)nc21	0%	.	.	.
O=C(NCc1ccc(F)cc1)c1cc2ccccn2n1	14%	20%	14%	3.7µM*
CCOC(=O)c1c(C)[nH]c(NC(=O)NNC(=O)c2ccc(OC)cc2)c1C	109%	-13%	-4%	-10%
CCOC(=O)[C@]12CCC=C1N(Cc1cccc3ccccc13)C(=O)[C@H](CC(=O)NCCCCc1ccccc1)C2	-18%	.	.	.
O=C1c2ccccc2C(Nc2cccnc2)N1Cc1ccccc1Cl (centres undefined)	10%	?	2%	3%
SMILES	AMA1 RON2 block	Pf growth 48h	SARS PLpro yeast	Pf growth 96h
CCOC(=O)c1c(C)[nH]c(C)c1S(=O)(=O)N(C)CC(=O)Nc1cccc(C)c1	5%	-19%	-1%	?
COc1cc(C(=O)N/N=C(\c2ccccc2)c2ccccn2)cc(OC)c1OC	108%	0.93µM*	6%	9.3µM*
COc1ccccc1C(=O)NCCC(=O)N1CCN(c2ccccc2O)CC1	-5%	12µM*	-4%	?
O=C1CC(c2ccc3c(c2)OCO3)c2cc3c(cc2N1)OCO3 (centres undefined)	-9%	?	.	?
Cc1ccc(-c2nnc(Nc3ccc(OCC(N)=O)cc3)c3ccccc23)cc1S(N)(=O)=O	-5%	13µM*	-1%	58%
O=C(NCC(c1ccco1)N1CCOCC1)c1ccc(F)c(F)c1 (centres undefined)	-4%	52%	2%	0%
CCOC(=O)C1CCCCN1Cc1cccc(OCc2ccccc2)c1 (centres undefined)	-22%	-13%	-7%	13µM*
COc1cc(NC(=O)COc2ccc(Cl)cc2)ccc1-c1cc2ccccc2oc1=O	1%	?	-3%	4.1µM*
CC(C)NCC(O)COc1cccc2ccccc12 (centres undefined)	-1%	10µM*	0%	?
CCN(CC)S(=O)(=O)c1ccc(C(=O)NCCCn2ccnc2)cc1	-11%	?	1%	23%
COc1ccc(C(=O)C[n+]2cccc(C)c2C)cc1[N+](=O)[O-]	-1%	7.4µM*	0%	6%
CCCCN(C(=O)CCC(=O)O)C1CC(=O)N(c2ccc(OCCC)cc2)C1=O (centres undefined)	3%	0%	1%	8%
COCCOC(=O)C1=C(C)NC(=O)N(C(C)=O)C1c1ccc(Cl)cc1 (centres undefined)	-2%	?	-5%	2.3µM*
COc1ccc(NC(=O)CN(C)C(=O)c2cn(-c3ccccc3)nc2-c2ccc(OC)cc2)cc1	22%	13µM*	-1%	?
Cc1ccc2nc(-c3ccccc3)c(Cc3cccc(Cl)c3)n2c1	14%	.	.	.
COc1ccc(-c2cc(C)no2)cc1S(=O)(=O)N1CCOc2ccc(Cl)cc21	0%	?	2%	10µM*
CC(=O)CCc1ccc(OCCCCN2CCC(Cc3ccccc3)CC2)cc1	4%	?	0%	?
COc1ccc(CCNC(=O)c2c(N)n(CCN3CCOCC3)c3nc4ccccc4nc23)cc1OC	19%	9.3µM*	4%	4.7µM*
O=C(CCc1ccc(S(=O)(=O)N2CCOCC2)cc1)Nc1cc(Cl)ccc1N1CCOCC1	-4%	6.6µM*	0%	-18%
O=C(O)C1(C(=O)O)CCC1	4%	-6%	.	7%
Cc1ccc(C2(c3ccccc3)NC(=O)N(CC(=O)NC3(C#N)CCCC3)C2=O)cc1C (centres undefined)	0%	13µM*	2%	?
CC(=O)Nc1cc2c(=O)n(Cc3ccccc3)c(C)nc2cc1N1CCOCC1	23%	-6%	2%	12%
O=C(O)c1ccc(Cl)c(S(=O)(=O)Nc2ccc(S(=O)(=O)Nc3cccc(Cl)c3)cc2)c1	18%	19%	25%	43%
CCOc1ccc(-c2cc3nc(C4CCN(C(=O)OC(C)(C)C)CC4)c(C(=O)O)cn3n2)cc1	4%	0.47µM*	-20%	?
COC(=O)c1cc2ccccc2c(-c2c(O)ccc3ccccc23)c1O	-16%	9.3µM*	-90%	?
O=C(N/N=C/c1ccc(Br)s1)c1cccnc1	13%	?	-1%	20%
